Read-out in experiment [1]: succinate dehydrogenase complex iron sulfur subunit B (SDHB), SDHB (gene 6390)
In words: LTEA_HepaRG_SDHB: Life Technologies and Expression Analysis (LTEA) Assay for succinate dehydrogenase complex iron sulfur subunit B (SDHB) using HepaRG (AID 2283528). The following applies: mRNA level, 48 h; actives raise or lower the signal. Put shortly: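 Readout is SDHB transcript level by qRT-PCR, normalised to three housekeeping genes and fitted bidirectionally against 0.5% DMSO vehicle. Human HepaRG cells were treated for 48 h at up to 100 uM.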

Read-out in experiment [2]: Signal transducer and activator of transcription 3 (Homo sapiens) (UniProt P40763)
In words: LTEA_HepaRG_STAT3: Life Technologies and Expression Analysis (LTEA) Assay for Signal transducer and activator of transcription (STAT3) using HepaRG (AID 2283529). The settings on record: mRNA level, 48 h; actives raise or lower the signal. The essentials: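 Differentiated HepaRG cells, serum-free induction medium, dosed 48 h in duplicate, 8 half-log concentrations from 100 uM in 0.5% DMSO. STAT3 mRNA by qRT-PCR, normalised to ACTB, GAPDH, POLR2A; bidirectional fit versus DMSO.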

Read-out in experiment [3]: solute carrier (SLCO1B1), SLCO1B1 (gene 10599)
Briefly: LTEA_HepaRG_SLCO1B1: Life Technologies and Expression Analysis (LTEA) Assay for solute carrier (SLCO1B1) using HepaRG (AID 2283530). The following applies: mRNA level, 48 h; actives raise or lower the signal. The essentials: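 SLCO1B1 transcript read by qRT-PCR (Fluidigm arrays), normalized to three housekeeping genes, after 48 h chemical exposure of HepaRG cells; bidirectional concentration-response fitting versus 0.5% DMSO baseline. Eight-point half-log series, maximum 100 uM.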

Read-out in experiment [4]: sulfotransferase 2A1 (SULT2A1), SULT2A1 (gene 6822)
In words: LTEA_HepaRG_SULT2A1: Life Technologies and Expression Analysis (LTEA) Assay for sulfotransferase 2A1 (SULT2A1) using HepaRG (AID 2283531). The settings on record: mRNA level, 48 h; actives raise or lower the signal. The essentials:
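HepaRG, 48 h chemical exposure, 8-pt half-log curve from 100 uM in 0.5% DMSO, duplicates. Readout: TaqMan qRT-PCR of SULT2A1 mRNA, housekeeping-normalized. Bidirectional fit vs DMSO baseline.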

Read-out in experiment [5]: Transforming Growth Factor (TGFA), TGFA (gene 7039)
In words: LTEA_HepaRG_TGFA: Life Technologies and Expression Analysis (LTEA) Assay for Transforming Growth Factor (TGFA) using HepaRG (AID 2283532). The settings on record: mRNA level, 48 h; actives raise or lower the signal. Put shortly:
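Differentiated HepaRG cells exposed 48 hours in serum-free induction medium, 0.5% DMSO vehicle, 8-point half-log series from 100 uM, in duplicate. TGFA mRNA by TaqMan qRT-PCR, normalised to ACTB, GAPDH, POLR2A; bidirectional fit versus DMSO.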

Read-out in experiment [6]: Transforming Growth Factor (TGFB1), TGFB1 (gene 7040)
In words: LTEA_HepaRG_TGFB1: Life Technologies and Expression Analysis (LTEA) Assay for Transforming Growth Factor (TGFB1) Transporter using HepaRG (AID 2283533). The settings on record: mRNA level, 48 h; actives raise or lower the signal. The essentials: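 qRT-PCR readout of TGFB1 transcript in HepaRG lysates, normalized to three housekeeping genes; gain or loss of signal fitted relative to 0.5% DMSO vehicle. Exposure: 48 h, 8-point curve from 100 uM, duplicate wells.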

Read-out in another experiment: TIMP1, TIMP1 (gene 7076)
In words: LTEA_HepaRG_TIMP1: Life Technologies and Expression Analysis (LTEA) Assay for TIMP1 using HepaRG (AID 2283534).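 As to outcome: TaqMan qRT-PCR signal normalized to ACTB GAPDH and POLR2A housekeeping genes.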 The settings on record: mRNA level, 48 h; actives raise or lower the signal. Put shortly: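 HepaRG, 48 h exposure, 8-pt half-log series from 100 uM in 0.5% DMSO, duplicates; TIMP1 transcript by Fluidigm qRT-PCR, housekeeping-normalized; bidirectional curve fit vs DMSO baseline.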

Read-out in experiment [7]: Tumor necrosis factor receptor 1 (TNFRSF1A), TNFRSF1A (gene 7132)
Briefly: LTEA_HepaRG_TNFRSF1A: Life Technologies and Expression Analysis (LTEA) Assay for Tumor necrosis factor receptor 1 (TNFRSF1A) using HepaRG (AID 2283535). The settings on record: mRNA level, 48 h; actives raise or lower the signal. The essentials: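 HepaRG, 48 h plating then 48 h chemical exposure, serum-free induction media; 8-pt CRC from 100 uM, half-log, 0.5% DMSO vehicle, duplicates. Readout: TaqMan qRT-PCR (Fluidigm), housekeeping-gene normalized; bidirectional fit vs DMSO.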

Read-out in experiment [8]: Thyroid Hormone Responsive (THRSP), THRSP (gene 7069)
Briefly: LTEA_HepaRG_THRSP: Life Technologies and Expression Analysis (LTEA) Assay for Thyroid Hormone Responsive (THRSP) using HepaRG (AID 2283536). The settings on record: mRNA level, 48 h; actives raise or lower the signal. Put shortly:
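Differentiated HepaRG cells treated 48 h in serum-free induction medium with 8 half-log concentrations up to 100 uM (0.5% DMSO), duplicates. THRSP mRNA by TaqMan qRT-PCR normalised to ACTB, GAPDH, POLR2A; bidirectional fit versus DMSO.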

Read-out in experiment [9]: Cellular tumor antigen p53 (Homo sapiens) (UniProt P04637)
In words: LTEA_HepaRG_TP53: Life Technologies and Expression Analysis (LTEA) Assay for Tumor Protein P53 (TP53) using HepaRG (AID 2283537). The following applies: mRNA level, 48 h; actives raise or lower the signal. Put shortly:
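Read-out is TP53 transcript level by microfluidic qRT-PCR, normalised to three housekeeping genes and fitted bidirectionally against DMSO. Human HepaRG cells received compounds for 48 h, highest concentration 100 uM.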

Read-out in experiment [10]: UDP glucuronosyltransferase (UGT1A1), UGT1A1 (gene 54658)
Briefly: LTEA_HepaRG_UGT1A1: Life Technologies and Expression Analysis (LTEA) Assay for UDP glucuronosyltransferase (UGT1A1) using HepaRG (AID 2283538). The settings on record: mRNA level, 48 h; actives raise or lower the signal. Put shortly: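 HepaRG cells, 0.5% DMSO vehicle, 48 h exposure in serum-free induction medium to 8-point half-log series topping at 100 uM, in duplicate. UGT1A1 mRNA by Fluidigm qRT-PCR, normalized to ACTB/GAPDH/POLR2A; bidirectional fit versus DMSO.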

Read-out in experiment [11]: UDP glucuronosyltransferase (UGT1A6), UGT1A6 (gene 54578)
In words: LTEA_HepaRG_UGT1A6: Life Technologies and Expression Analysis (LTEA) Assay for UDP glucuronosyltransferase (UGT1A6) using HepaRG (AID 2283539). The following applies: mRNA level, 48 h; actives raise or lower the signal. The essentials: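 qRT-PCR readout of UGT1A6 mRNA (normalized to ACTB/GAPDH/POLR2A) in differentiated HepaRG cells after 48 h chemical exposure; 8 concentrations, top 100 uM, half-log steps, 0.5% DMSO. Bidirectional curve fit relative to DMSO baseline.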

Experiment [12] is described as follows: LTEA_HepaRG_LDH_cytotoxicity: Cytotoxicity Assessment in the Life Technologies and Expression Analysis (LTEA) Assay (AID 2283563; active = hit-call score of the fitted dose curve at least 0.9, where 1 is the maximum;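 as to AC50: LDH activity released into spent culture medium as a marker of cell death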). The essentials:
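HepaRG (human liver line), 48 h exposure, 8-pt half-log series from 100 uM, 0.5% DMSO vehicle, duplicates. Read-out: LDH in spent medium. Positive-direction fit vs DMSO baseline.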

The nature of experiment [13]: TOX21_p53_BLA_p2_viability: Viability Assessment in the Tox21 HCT-116 p53 Agonism Beta-lactamase Assay, Phase 2 (AID 2283591; active = hit-call score of the fitted dose curve at least 0.9, where 1 is the maximum;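 also: compound exposure lasted 16 h at 37 °C; actives lower the ATP signal meaning cytotoxicity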). Put shortly: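 HCT116 p53-bla cells, 4000/well, dosed after 5 h plating (217-fold dilution of DMSO stocks) and incubated 16 h at 37C. Viability taken as cellular ATP by CellTiter-Glo luminescence after 30 min RT; signal loss marks cytotoxicity.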

In experiment [14] the target is Cellular tumor antigen p53 (Homo sapiens) (UniProt P04637). Briefly: TOX21_p53_BLA_p2_ratio: Tox21 HCT-116 p53 Agonism Beta-lactamase Assay, Ratio, Phase 2 (AID 2283592; active = hit-call score of the fitted dose curve at least 0.9, where 1 is the maximum). Put shortly:
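In this cell-based reporter format, HCT116 cells were dosed with chemicals delivered from DMSO by 217-fold dilution and incubated 16 h at 37C. Emission at 460 and 530 nm after 2 h CCF4-AM loading provided the ratio, fitted upward versus DMSO.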

Experiment [15] in a line: TOX21_p53_BLA_p3_viability: Viability Assessment in the Tox21 HCT-116 p53 Agonism Beta-lactamase Assay, Phase 3 (AID 2283593; active = hit-call score of the fitted dose curve at least 0.9, where 1 is the maximum;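 also: cells exposed to compound for 16 h before reading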). The essentials: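 HCT116 cells, 4000/well, dosed 5 h after plating by pin transfer (217-fold dilution from DMSO stock) and incubated 16 h at 37C, 5% CO2. Viability read as ATP luminescence with CellTiter-Glo after 30 min at room temperature.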

Experiment [16] deals with Cellular tumor antigen p53 (Homo sapiens) (UniProt P04637). In words: TOX21_p53_BLA_p3_ratio: Tox21 HCT-116 p53 Agonism Beta-lactamase Assay, Ratio, Phase 3 (AID 2283596; active = hit-call score of the fitted dose curve at least 0.9, where 1 is the maximum). The essentials: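 HCT116 p53-bla cells (4000/well) given compound in DMSO (217-fold dilution) after 5 h, incubated 16 h at 37C. CCF4-AM substrate 2 h at room temperature; 460/530 nm emission ratio, gain fitted against DMSO.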
Sequence of Cellular tumor antigen p53 (Homo sapiens) (P04637 whole entry, looked up): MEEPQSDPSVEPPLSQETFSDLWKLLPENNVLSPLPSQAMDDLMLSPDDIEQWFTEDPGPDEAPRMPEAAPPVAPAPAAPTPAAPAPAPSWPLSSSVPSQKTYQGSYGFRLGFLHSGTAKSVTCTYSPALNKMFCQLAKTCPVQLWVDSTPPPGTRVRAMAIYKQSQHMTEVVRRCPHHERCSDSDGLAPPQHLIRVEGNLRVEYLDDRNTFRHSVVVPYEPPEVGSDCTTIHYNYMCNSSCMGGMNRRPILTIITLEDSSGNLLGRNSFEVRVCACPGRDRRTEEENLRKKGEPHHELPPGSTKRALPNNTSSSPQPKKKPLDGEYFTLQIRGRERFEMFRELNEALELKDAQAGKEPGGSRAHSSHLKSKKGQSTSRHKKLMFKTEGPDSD

Experiment [17] is described as follows: TOX21_p53_BLA_p4_viability: Viability Assessment in the Tox21 HCT-116 p53 Agonism Beta-lactamase Assay, Phase 4 (AID 2283597; active = hit-call score of the fitted dose curve at least 0.9, where 1 is the maximum;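 also: hits lower the luminescence signal meaning cytotoxicity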). The essentials: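 We seeded HCT116 p53 reporter cells at 4000/well and waited 5 h. We then added compounds in DMSO at a 217-fold dilution and incubated for 16 h. Viability was read as CellTiter-Glo luminescence after 30 min at RT.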

The nature of experiment [18]: ATG_XTT_Cytotoxicity: Cytotoxicity Assessment in the Attagene TRANS-FACTORIAL HepG2 Assay (AID 2283584; active = hit-call score of the fitted dose curve at least 0.9, where 1 is the maximum;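 as to AC50: cells exposed to compound for 24 h before reading; active means loss of viability signal versus DMSO baseline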). Put shortly:
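XTT readout of cell number in transfected HepG2 cells, 24 h post-dosing; DMSO serves as negative control and baseline, with activity taken as loss of viability signal.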

Read-out in experiment [19]: X-box binding protein 1 (XBP1), XBP1 (gene 7494)
Briefly: LTEA_HepaRG_XBP1: Life Technologies and Expression Analysis (LTEA) Assay for X-box binding protein 1 (XBP1) using HepaRG (AID 2283540). The settings on record: mRNA level, 48 h; actives raise or lower the signal. The essentials:
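HepaRG, 48 h exposure, 8-pt half-log CRC top 100 uM, 0.5% DMSO vehicle, duplicates. Readout: TaqMan qRT-PCR of XBP1 mRNA, housekeeping-normalised (ACTB/GAPDH/POLR2A); bidirectional fit vs DMSO baseline.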

Values joined by “and” are separate entries in the source; they are usually repeats but may differ in a detail not shown here. Identical values can stand only once. Records with an inconclusive call do not appear. Active and inactive are the calls of the source. The calls were made as follows, unless noted: active = hit-call score of the fitted dose curve at least 0.9, where 1 is the maximum; inactive = score below 0.9.

Sequence of Signal transducer and activator of transcription 3 (Homo sapiens) (P40763 whole entry, looked up): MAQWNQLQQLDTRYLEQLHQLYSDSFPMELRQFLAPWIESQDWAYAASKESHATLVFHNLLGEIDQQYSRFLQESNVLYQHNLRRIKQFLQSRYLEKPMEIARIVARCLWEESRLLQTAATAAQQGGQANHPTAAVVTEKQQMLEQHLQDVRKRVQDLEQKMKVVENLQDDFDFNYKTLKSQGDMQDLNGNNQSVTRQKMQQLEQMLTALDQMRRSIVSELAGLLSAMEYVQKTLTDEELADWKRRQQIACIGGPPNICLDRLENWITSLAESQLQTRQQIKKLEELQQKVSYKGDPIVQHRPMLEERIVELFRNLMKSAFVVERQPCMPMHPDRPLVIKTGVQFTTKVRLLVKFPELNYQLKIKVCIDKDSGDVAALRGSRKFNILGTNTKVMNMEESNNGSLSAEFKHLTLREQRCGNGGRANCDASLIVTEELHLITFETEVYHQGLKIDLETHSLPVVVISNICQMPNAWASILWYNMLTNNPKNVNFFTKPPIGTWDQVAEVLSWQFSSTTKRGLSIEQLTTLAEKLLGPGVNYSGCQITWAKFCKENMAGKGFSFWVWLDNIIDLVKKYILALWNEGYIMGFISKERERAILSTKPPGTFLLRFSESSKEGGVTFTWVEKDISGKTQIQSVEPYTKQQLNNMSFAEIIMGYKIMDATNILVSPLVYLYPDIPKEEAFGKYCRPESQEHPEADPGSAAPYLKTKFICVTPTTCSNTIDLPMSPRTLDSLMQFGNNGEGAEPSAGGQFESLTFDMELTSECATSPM

Take `O=C(NC(=O)c1cc(F)c(F)cc1Cl)Nc1cc(F)ccc1N1CCC(C(=O)O)CC1`: the result in experiment [1], in experiment [2], in experiment [3], in [4], in experiment [5] and in experiment [6] was inactive. The outcome in the experiment with TIMP1, TIMP1 (gene 7076) is “inactive”; in experiment [7] it was “inactive”; in [8], “inactive”; in experiment [9], “inactive”; in [10] it was “inactive”; in experiment [11] it was “inactive”. Further, the outcome in [12], in [13], in [14], in experiment [15], in experiment [16] and in experiment [17] was inactive.
As a reminder, the AC50 is the concentration at which the activity in the assay is half-maximal. `CCCCCCCCCC[N+](C)(C)CCCCCCCCCC`: the molecule was called inactive in experiment [1], in experiment [2], in experiment [3], in [5], in [6] and in experiment [9]. In addition, the result in experiment [10] was inactive. The AC50 is 80.9 µM (active) in experiment [4]; 10.3 µM (active) with TIMP1, TIMP1 (gene 7076); 79.3 µM (active) in experiment [7]; 24.5 µM (active) in experiment [8]; 50 µM (active) in [11]; 36.6 µM (active) in experiment [12]. The AC50 is 18.5 µM (active) in experiment [18]; 36.4 µM (active) and 33.1 µM (active) in experiment [13]; 65.1 µM (active) and 39.6 µM (active) in [14]; 64 µM (active) and 27.4 µM (active) in [15]; 74.3 µM (active) and 39.7 µM (active) in [16]; 23.4 µM (active) and 21.1 µM (active) in experiment [17].
As for `c1ccc(-c2ccccc2)cc1`, the molecule was called inactive in experiment [1], in experiment [2], in [3], in experiment [4], in [5] and in experiment [6]. Moreover, the outcome was “inactive” with TIMP1, TIMP1 (gene 7076); “inactive” in experiment [7]; “inactive” in [8]; “inactive” in experiment [9]; “inactive” in experiment [10]; “inactive” in experiment [11]. The molecule was called inactive in experiment [12], in experiment [13], in experiment [14], in experiment [15] and in [16].
`CN(C)CCO`: the outcome was “inactive” in [2]; “inactive” in experiment [3]; “inactive” in experiment [4]; “inactive” in experiment [5]; “inactive” in experiment [6]; “inactive” with TIMP1, TIMP1 (gene 7076). In addition, the outcome in experiment [7], in experiment [8], in [9], in experiment [10], in experiment [11] and in [19] was inactive. The call in [12], in [18], in [13], in [14], in [15] and in experiment [16] was inactive. In experiment [17], the outcome was inactive.

Source of the values: PubChem BioAssay (EPA / NIEHS).
